{
  "source": "PubChem BioAssay",
  "note": "The source made the active and inactive calls. Cut-off read from the data, not from the text of the source, unless noted: active = inhibition above about 25%; inactive = the rest.",
  "data": [
    {"biological_target": "Nuclear receptor coactivator 1 (Homo sapiens) (UniProt Q15788)", "sequence (Q15788 whole entry, looked up, the tested form may be a part)": "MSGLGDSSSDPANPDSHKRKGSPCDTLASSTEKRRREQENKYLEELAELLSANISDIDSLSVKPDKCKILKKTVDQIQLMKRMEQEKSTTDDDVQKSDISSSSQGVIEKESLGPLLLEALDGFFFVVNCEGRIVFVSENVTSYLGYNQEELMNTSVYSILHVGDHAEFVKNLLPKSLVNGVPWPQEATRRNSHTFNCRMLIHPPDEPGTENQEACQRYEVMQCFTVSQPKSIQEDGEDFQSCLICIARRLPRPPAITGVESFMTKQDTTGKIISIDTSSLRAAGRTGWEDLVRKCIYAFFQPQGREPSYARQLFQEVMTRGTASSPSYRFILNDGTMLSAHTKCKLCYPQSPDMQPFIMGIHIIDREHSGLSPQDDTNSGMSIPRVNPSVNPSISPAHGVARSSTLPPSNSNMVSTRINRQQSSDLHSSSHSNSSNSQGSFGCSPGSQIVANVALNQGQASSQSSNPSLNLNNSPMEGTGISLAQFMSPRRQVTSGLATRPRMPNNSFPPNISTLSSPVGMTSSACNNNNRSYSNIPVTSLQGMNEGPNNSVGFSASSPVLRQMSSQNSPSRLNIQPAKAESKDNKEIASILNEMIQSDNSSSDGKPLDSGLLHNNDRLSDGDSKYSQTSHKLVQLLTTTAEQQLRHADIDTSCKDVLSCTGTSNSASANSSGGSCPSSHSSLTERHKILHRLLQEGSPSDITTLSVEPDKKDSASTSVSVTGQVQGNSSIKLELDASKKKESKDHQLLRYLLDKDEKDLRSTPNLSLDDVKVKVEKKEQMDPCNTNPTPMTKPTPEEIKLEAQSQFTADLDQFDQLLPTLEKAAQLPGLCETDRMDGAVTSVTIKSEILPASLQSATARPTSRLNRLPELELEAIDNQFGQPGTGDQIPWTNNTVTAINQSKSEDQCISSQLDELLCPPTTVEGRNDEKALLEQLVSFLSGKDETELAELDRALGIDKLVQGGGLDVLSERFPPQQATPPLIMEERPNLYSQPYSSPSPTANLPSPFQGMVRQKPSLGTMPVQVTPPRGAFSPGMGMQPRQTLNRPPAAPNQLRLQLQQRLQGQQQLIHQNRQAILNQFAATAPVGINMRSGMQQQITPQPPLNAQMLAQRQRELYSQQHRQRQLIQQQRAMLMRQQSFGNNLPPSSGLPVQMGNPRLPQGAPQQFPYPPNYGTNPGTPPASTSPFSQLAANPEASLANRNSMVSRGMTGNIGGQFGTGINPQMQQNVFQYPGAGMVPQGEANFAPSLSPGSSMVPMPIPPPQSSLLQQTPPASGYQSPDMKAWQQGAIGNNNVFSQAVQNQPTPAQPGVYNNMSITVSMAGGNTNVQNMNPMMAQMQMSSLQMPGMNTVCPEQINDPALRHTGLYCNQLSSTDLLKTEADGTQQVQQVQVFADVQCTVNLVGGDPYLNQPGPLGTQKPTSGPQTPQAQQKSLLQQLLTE", "assay": "SRC1 coactivator transcriptional activity inhibitors, confirmation, cell-based, luminescence, quadruplicate (AID 588820;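 active = mean inhibition above 46.68%, the untreated control wells mean plus 3 SD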;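 note: 0% = DMSO wells and 100% = gossypol 36 µM treated wells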)", "conditions": "HEK293 GAL4-SRC1 luciferase reporter, at 3.6 µM, active compounds read high", "values": [
      {"smiles": "NS(=O)(=O)c1ccc(N=Nc2c(O)ccc3ccccc23)cc1", "inhibition": "7.96% (inactive)"},
      {"smiles": "CCOC(=O)c1c(NC(=O)c2c(-c3ccccc3)noc2C)sc(C)c1-c1ccccc1", "inhibition": "39.9% (inactive)"},
      {"smiles": "Nc1nc(N)c2c(ccc3nccc32)[nH]1", "inhibition": "-7.68% (inactive)"},
      {"smiles": "CCCCc1ccc(NC(=O)c2ccc(N(C)S(C)(=O)=O)cc2)cc1", "inhibition": "-25.4% (inactive)"},
      {"smiles": "CC(=O)c1cn(CC(=O)Nc2cccc(C)c2C)c2ccccc12", "inhibition": "-15.8% (inactive)"},
      {"smiles": "O=C(NCC[C@@H]1C[C@@H]2C=C[C@H]1C2)c1cc(COc2ccc(F)cc2F)on1", "inhibition": "-4.95% (inactive)"},
      {"smiles": "Cc1cc2c(NCc3ccccc3)ncnc2s1", "inhibition": "5% (inactive)"},
      {"smiles": "CCC(Oc1ccccc1)C(=O)Nc1cc(C(F)(F)F)ccc1N1CCOCC1", "note": "(stereo not given)", "inhibition": "10.6% (inactive)"},
      {"smiles": "Cc1nn(-c2ccccc2)c(N2CCCC2)c1/C=N/NC(=S)Nc1ccc(F)cc1", "inhibition": "3.12% (inactive)"},
      {"smiles": "CCOC(=O)c1c(-c2ccccc2)csc1NC(=O)c1nn(CC)cc1Br", "inhibition": "-4.38% (inactive)"},
      {"smiles": "O=C(C[C@H]1C[C@H](C(=O)N2CCOCC2)[C@@]2(CCC3CCCC3)c3[nH]c4ccc(Cl)cc4c3CCN2C1=O)NCCCn1ccnc1", "inhibition": "-4.01% (inactive)"},
      {"smiles": "CN(C)C(=O)c1ccc(-c2n[nH]c(=O)c3ccccc23)cc1", "inhibition": "34.3% (inactive)"},
      {"smiles": "CCCCNC(=O)C1(C)CCCCN1C(=O)c1ccc2c(c1)C(C)(C)CCC2(C)C", "note": "(stereo not given)", "inhibition": "7.49% (inactive)"},
      {"smiles": "COc1ccc(CC(=O)Nc2ccc3c(c2)CCC3)cc1OC", "inhibition": "10.1% (inactive)"},
      {"smiles": "C=CCn1c(SCC(=O)Nc2ccccc2F)nc2ccccc2c1=O", "inhibition": "2.78% (inactive)"},
      {"smiles": "Cc1ccc(O)c(C(=O)c2cnn(C(=O)COc3ccc(Cl)cc3)c2)c1", "inhibition": "23.6% (inactive)"},
      {"smiles": "COc1ccc(C(=O)Nc2ccc(-c3ccc(C)o3)cc2)cc1S(=O)(=O)N1CCOCC1", "inhibition": "-16.1% (inactive)"},
      {"smiles": "Cc1cc(=O)oc2cc(OCc3ccc(C(=O)N4CCN(c5ccc([N+](=O)[O-])cc5)CC4)cc3)ccc12", "inhibition": "10.5% (inactive)"},
      {"smiles": "Cn1c(=O)[nH]c(=O)c2c1nc(N1CCCCC1)n2CC(O)COc1ccc([N+](=O)[O-])cc1", "note": "(stereo not given)", "inhibition": "-27.8% (inactive)"},
      {"smiles": "CC(C)(C)c1ccc(-n2ncc3c2CCCC3NC(=O)CN2CCOC2=O)cc1", "note": "(stereo not given)", "inhibition": "-6.1% (inactive)"},
      {"smiles": "Cc1ccnc(SC2CC(=O)N(c3ccc(C(C)C)cc3)C2=O)n1", "note": "(stereo not given)", "inhibition": "7.69% (inactive)"},
      {"smiles": "CCC1CCCCN1C(=O)CSc1nc(N)cc(=O)[nH]1", "note": "(stereo not given)", "inhibition": "-15.7% (inactive)"},
      {"smiles": "Cc1csc(N=Cc2ccc([N+](=O)[O-])o2)n1", "inhibition": "30.6% (inactive)"},
      {"smiles": "O=C(CCCn1c(=S)[nH]c2ccsc2c1=O)Nc1ccc2c(c1)OCCO2", "inhibition": "-1.89% (inactive)"},
      {"smiles": "O=C(Nc1ccc(Cl)c(Cl)c1)c1cccc(S(=O)(=O)NCc2cccnc2)c1", "inhibition": "6.28% (inactive)"}
    ]},
    {"test_system": "not listed separately", "assay": "VP16 transactivation inhibitors, counter-screen for SRC1 inhibitor project, cell-based, luminescence, high throughput (AID 588824)", "conditions": "cell-based VP16 transactivation luciferase luminescence; at 3.6 µM; active compounds read high", "values": [
      {"smiles": "CC(=O)/C(=C/c1ccccc1)C(=O)Nc1ccccc1C", "inhibition": "23.8% (inactive)"},
      {"smiles": "CC1CN(c2nc3ccccc3nc2SCC(=O)Nc2cccc(C(F)(F)F)c2)CC(C)O1", "note": "(stereo not given)", "inhibition": "5.85% (inactive)"},
      {"smiles": "NS(=O)(=O)c1ccc(CCNC(=O)c2ccc(C#CC3(O)CCCCC3)cc2)cc1", "inhibition": "-3.61% (inactive)"},
      {"smiles": "CCOC(=O)CNC(c1ccccc1)c1cc(Br)ccc1NC(C)=O", "note": "(stereo not given)", "inhibition": "4.71% (inactive)"},
      {"smiles": "O=C(NC1CCCC1)C(c1ccccc1)N(Cc1ccco1)C(=O)Cc1cccs1", "note": "(stereo not given)", "inhibition": "31.5% (active)"},
      {"smiles": "COc1ccc(OC)c(NC(=O)c2cc(-c3c(C)cc(C)cc3O)n[nH]2)c1", "inhibition": "6.02% (inactive)"},
      {"smiles": "CCN(CC)S(=O)(=O)c1cc(NC(=O)C2CCN(c3ncnc4sc(C)c(C)c34)CC2)ccc1Cl", "inhibition": "34.4% (active)"},
      {"smiles": "Cc1ccc2cc3cc(C(=O)NCc4ccco4)oc3nc2c1", "inhibition": "36% (active)"},
      {"smiles": "CN(CC(=O)Nc1ccc(Cl)c(C(F)(F)F)c1)C(=O)C1CC(=O)N(c2ccc3c(c2)OCCO3)C1", "note": "(stereo not given)", "inhibition": "14% (inactive)"},
      {"smiles": "Cc1cc(NCc2cccnc2)no1", "inhibition": "9.01% (inactive)"},
      {"smiles": "COc1ccc(-c2csc3ncnc(N4CCN(CCO)CC4)c23)cc1", "inhibition": "9.88% (inactive)"},
      {"smiles": "CN1OC[C@@H]2CN(C(=S)NCCc3ccccc3)[C@H](c3ccc(-n4ccnc4)cc3)C[C@@H]21", "inhibition": "-0.23% (inactive)"},
      {"smiles": "COc1ccc(CCn2c(-c3ccco3)nc3ccccc3c2=O)cc1OC", "inhibition": "-17.7% (inactive)"},
      {"smiles": "CN1CCN(C(=O)CCN2C(=O)/C(=C/c3cccc(Br)c3)SC2=S)CC1", "inhibition": "16.9% (inactive)"},
      {"smiles": "COc1ccc(C(C(=O)NCC2CCCO2)N(Cc2cccs2)C(=O)c2snc(C(N)=O)c2N)cc1", "note": "(stereo not given)", "inhibition": "-8.57% (inactive)"},
      {"smiles": "NS(=O)(=O)c1ccc(N=Nc2c(O)ccc3ccccc23)cc1", "inhibition": "4.7% (inactive)"},
      {"smiles": "CCOC(=O)c1c(NC(=O)c2c(-c3ccccc3)noc2C)sc(C)c1-c1ccccc1", "inhibition": "78.2% (active)"},
      {"smiles": "Nc1nc(N)c2c(ccc3nccc32)[nH]1", "inhibition": "24.9% (inactive)"},
      {"smiles": "CCCCc1ccc(NC(=O)c2ccc(N(C)S(C)(=O)=O)cc2)cc1", "inhibition": "31.3% (active)"},
      {"smiles": "CC(=O)c1cn(CC(=O)Nc2cccc(C)c2C)c2ccccc12", "inhibition": "13% (inactive)"},
      {"smiles": "O=C(NCC[C@@H]1C[C@@H]2C=C[C@H]1C2)c1cc(COc2ccc(F)cc2F)on1", "inhibition": "1.83% (inactive)"},
      {"smiles": "Cc1cc2c(NCc3ccccc3)ncnc2s1", "inhibition": "18.8% (inactive)"},
      {"smiles": "CCC(Oc1ccccc1)C(=O)Nc1cc(C(F)(F)F)ccc1N1CCOCC1", "note": "(stereo not given)", "inhibition": "1.21% (inactive)"},
      {"smiles": "Cc1nn(-c2ccccc2)c(N2CCCC2)c1/C=N/NC(=S)Nc1ccc(F)cc1", "inhibition": "0.35% (inactive)"},
      {"smiles": "CCOC(=O)c1c(-c2ccccc2)csc1NC(=O)c1nn(CC)cc1Br", "inhibition": "-7.57% (inactive)"},
      {"smiles": "O=C(C[C@H]1C[C@H](C(=O)N2CCOCC2)[C@@]2(CCC3CCCC3)c3[nH]c4ccc(Cl)cc4c3CCN2C1=O)NCCCn1ccnc1", "inhibition": "2.48% (inactive)"},
      {"smiles": "CN(C)C(=O)c1ccc(-c2n[nH]c(=O)c3ccccc23)cc1", "inhibition": "18.3% (inactive)"},
      {"smiles": "CCCCNC(=O)C1(C)CCCCN1C(=O)c1ccc2c(c1)C(C)(C)CCC2(C)C", "note": "(stereo not given)", "inhibition": "10.7% (inactive)"},
      {"smiles": "COc1ccc(CC(=O)Nc2ccc3c(c2)CCC3)cc1OC", "inhibition": "2.91% (inactive)"},
      {"smiles": "C=CCn1c(SCC(=O)Nc2ccccc2F)nc2ccccc2c1=O", "inhibition": "-1.24% (inactive)"},
      {"smiles": "Cc1ccc(O)c(C(=O)c2cnn(C(=O)COc3ccc(Cl)cc3)c2)c1", "inhibition": "4.05% (inactive)"},
      {"smiles": "COc1ccc(C(=O)Nc2ccc(-c3ccc(C)o3)cc2)cc1S(=O)(=O)N1CCOCC1", "inhibition": "22.2% (inactive)"},
      {"smiles": "Cc1cc(=O)oc2cc(OCc3ccc(C(=O)N4CCN(c5ccc([N+](=O)[O-])cc5)CC4)cc3)ccc12", "inhibition": "-3.02% (inactive)"},
      {"smiles": "Cn1c(=O)[nH]c(=O)c2c1nc(N1CCCCC1)n2CC(O)COc1ccc([N+](=O)[O-])cc1", "note": "(stereo not given)", "inhibition": "-19% (inactive)"},
      {"smiles": "CC(C)(C)c1ccc(-n2ncc3c2CCCC3NC(=O)CN2CCOC2=O)cc1", "note": "(stereo not given)", "inhibition": "7.65% (inactive)"},
      {"smiles": "Cc1ccnc(SC2CC(=O)N(c3ccc(C(C)C)cc3)C2=O)n1", "note": "(stereo not given)", "inhibition": "-8.25% (inactive)"},
      {"smiles": "CCC1CCCCN1C(=O)CSc1nc(N)cc(=O)[nH]1", "note": "(stereo not given)", "inhibition": "-3.43% (inactive)"},
      {"smiles": "Cc1csc(N=Cc2ccc([N+](=O)[O-])o2)n1", "inhibition": "32.2% (active)"},
      {"smiles": "O=C(CCCn1c(=S)[nH]c2ccsc2c1=O)Nc1ccc2c(c1)OCCO2", "inhibition": "-10.8% (inactive)"},
      {"smiles": "O=C(Nc1ccc(Cl)c(Cl)c1)c1cccc(S(=O)(=O)NCc2cccnc2)c1", "inhibition": "25.9% (active)"}
    ]}
  ]
}
